Cav3 T inh – human Cav3.2 channel inhibition, primary screen. B-score at 10 µM. actives 4% (n = 100,000). O95180. Cav3.2-expressing cells, Fluo-4 calcium fluorescence FDSS; stronger effect = lower value;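 active = single-dose well whose peak fluorescence ratio is a statistical outlier from its plate by either plate-standardised score or position-corrected B-score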
PostGolgi ctrl – growth of the yeast control strain, post-Golgi counter-screen; efflux-deficient yeast background strain, growth absorbance A615, 16 h; inhibition, % at 10 µM; actives 5% (n = 98,000); AID 738
PLAP act – activators of human placental alkaline phosphatase; P05187; actives 1.2% (n = 96,000); purified PLAP enzyme, luminescent substrate read-out; stronger effect = higher value; activation fold at 20 µM; in the data active = activation fold above about 2
DAT uptake mod – changed human dopamine transporter uptake under cocaine IC80 | Q01959 | LLC-PK1 hDAT cells, [14C]-dopamine uptake with cocaine IC80; actives deviate in either direction | B-score at 10 µM | actives 1.3% (n = 110,000) | AID 449768;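 active = Z score or B-score, a plate-position-corrected score, falls beyond the plate's 99.7% confidence bounds, in either direction; inactive = both scores lie inside the 99.7% bounds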
PostGolgi yeast – growth inhibition of a yeast mutant, post-Golgi transport screen. actives 0.9% (n = 98,000). post-Golgi transport phenotypic cell assay. inhibition, % at 10 µM;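 also: yeast cells grown in 1536-well plates; yeast grown about 18 h at 30C before absorbance read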
Large screens that a line does not name were inactive. The list is not random: actives were taken first. Their share in the collection is about 9.6%. Rule as the data show it, unless noted: active = inhibition above about 30%; inactive = the rest.

COC(=O)C1=C(c2cc3ccccc3s2)C[C@@H]2CC[C@H]1N2C(=O)NCCNC(C)=O	none (no result: PostGolgi ctrl, PLAP act, PostGolgi yeast)
CCCCC1(CCCC)C(=O)NC(=Nc2cccc(C)c2)NC1=O	PostGolgi yeast 46.7
Oc1c(Cl)c(Cl)c(Cl)c(Cl)c1Cl	none (no result: Cav3 T inh, PostGolgi ctrl, PLAP act, PostGolgi yeast)
CC(C)Cc1[nH]c(=O)c(C#N)c2c1CCC2	PostGolgi yeast 35
O=C(Nc1ccc(Cl)cc1C(=O)c1ccccc1Cl)c1ccco1	none
Oc1ccc(/C=N/NP(=S)(c2ccccc2)c2ccccc2)cc1O	none (no result: Cav3 T inh, DAT uptake mod)
O=P(Nc1ccccc1Cl)(c1ccccc1)c1nc2c(s1)CCCC2 (centres undefined)	Cav3 T inh -5.9, PostGolgi ctrl 33
CN(C)c1ccc(CN2CC=C(c3ccc(F)cc3)CC2)cc1	none
Cc1ccc(S(=O)(=O)N2CC3CC(C2)c2cccc(=O)n2C3)cc1 (centres undefined)	PostGolgi yeast 33
CCC(=O)c1cn(Cc2ccc(C#N)cc2)c2ccccc12	none
CN1C(=O)NC(=O)[C@]2(Cc3ccccc3N3CCN(c4ccccc4)CC32)C1=O (some centres undefined)	none
Cc1ccc(Cn2nnnc2CN2CCC(n3nnc4cc(C(F)(F)F)ccc43)CC2)cc1	PostGolgi ctrl 62.3
CCC(=NCCOc1ccc(Cl)cc1)c1c(O)n(C)c(=O)n(C)c1=O	none (no result: Cav3 T inh)
O=c1c2ccccc2nc(N2CCCC2)n1-c1ccc(Cl)cc1	Cav3 T inh -4.58
CCOC(=O)c1c(-n2c(C)cc(/C=C3/C(=O)NC(=O)N(CC)C3=O)c2C)sc2c1CCCC2	Cav3 T inh -3.5 (no result: PostGolgi ctrl, PLAP act, PostGolgi yeast)
COC(=NC1CCCCC1)C(O)c1c[nH]c2ccccc12 (centres undefined)	none
OC(COCc1ccc(Cl)cc1)CN1CC=C(c2ccccc2)CC1 (centres undefined)	Cav3 T inh -6.6, PostGolgi yeast 63
COc1cc([C@@H]2c3cc4c(cc3[C@@H](OC)[C@H]3COC(=O)[C@H]23)OCO4)cc(OC)c1O	none (no result: PostGolgi ctrl, PLAP act, PostGolgi yeast)
O=C(CN1CC(c2ccccc2)CC1=O)Nc1ccccc1 (centres undefined)	none (no result: PLAP act)
COC(=O)C1=C(c2cc3ccccc3s2)C[C@@H]2CC[C@H]1N2C(=O)NCc1ccco1	none (no result: PostGolgi ctrl, PLAP act, PostGolgi yeast)
COC(=O)C1=C(c2cc3ccccc3o2)C[C@@H]2CC[C@H]1N2C(=O)NCCO	none (no result: PostGolgi ctrl, PLAP act, PostGolgi yeast)
Cc1cc(C)c2c(c1)-c1cc(C)nn1C(c1cccnc1)N2 (centres undefined)	none (no result: PostGolgi ctrl, PLAP act, PostGolgi yeast)
O=[N+]([O-])c1ccc2nc(N3CCNCC3)ccc2c1	none (no result: Cav3 T inh, PostGolgi ctrl, PLAP act, PostGolgi yeast)
O=C1CN=C(c2ccc(Br)cc2)c2oc3ccccc3c2N1	none
Cn1c2ccccc2c2c(C(=O)N3CCC4(CC3)OCCO4)cn(C3CCCCC3)c(=O)c21	Cav3 T inh -5.05
Cc1nc2cc(F)ccc2n1C1CCN(Cc2nnnn2CCc2ccccc2)CC1	none
COC(=O)C(O)(c1ccc(N(C)C(=O)OC(C)C)cc1)C(F)(F)F (centres undefined)	none
CCCC(=O)NC(Oc1ccc(Cl)cc1Cl)C(Cl)(Cl)Cl (centres undefined)	none
CCC(=NCc1cccnc1)c1c(O)n(Cc2ccccc2)c(=O)[nH]c1=O	none
COCCCn1c(N)c(C(=O)NCCC(C)C)c2nc3ccccc3nc21	PostGolgi ctrl 31.7, DAT uptake mod 2.99
O=C(CNC(=O)c1ccccc1)Nc1ccc(Br)cc1C(=O)c1ccccc1	Cav3 T inh -6.9, PostGolgi ctrl 31
CCOC(=O)c1c(NC(=O)C(c2ccccc2)c2ccccc2)sc2c1C1CCN2CC1	Cav3 T inh -4.15
Cc1ccc(C(c2nnnn2Cc2ccccc2)N2CC=C(c3ccc(F)cc3)CC2)cc1 (centres undefined)	Cav3 T inh -3.16
CN(C)c1ccc(NC(=O)CN2C(=O)CN=C(c3ccccc3)c3ccccc32)cc1	Cav3 T inh -5.04
COC(=O)C1=C(c2ccc(S(C)(=O)=O)cc2)C[C@@H]2CC[C@H]1N2C(=O)N1CCCCC1	none (no result: PostGolgi ctrl, PLAP act, PostGolgi yeast)
COC(=O)C1=C(c2ccc(S(C)(=O)=O)cc2)C[C@@H]2CC[C@H]1N2C(=O)NC(C)C	none (no result: PostGolgi ctrl, PLAP act, PostGolgi yeast)
O=c1[nH]c(=S)n(CCC2=CCCCC2)c(O)c1C=NC1CCN(Cc2ccccc2)CC1	PostGolgi ctrl 94, PostGolgi yeast 37
CCOC(=O)C(O)(c1ccc(N(CC)S(=O)(=O)c2ccccc2)cc1)C(F)(F)F (centres undefined)	Cav3 T inh -5.1, PostGolgi ctrl 39
Cc1cc(N2C(=O)C3CCCN3C2c2sccc2C)no1 (centres undefined)	PostGolgi yeast 36
C[C@@H]1O[C@@H](O[C@H]2C[C@@H](O)[C@]3(CO)[C@H]4[C@H](O)C[C@]5(C)[C@@H](C6COC(=O)C6)CC[C@]5(O)[C@@H]4CC[C@]3(O)C2)[C@H](O)[C@H](O)[C@H]1O (some centres undefined)	DAT uptake mod -6.38 (no result: PostGolgi ctrl, PLAP act, PostGolgi yeast)
CC(C)OC(=O)c1c(N)n(CC2CCCO2)c2nc3ccccc3nc12 (centres undefined)	none
CCOC(=O)c1c(N)n(Cc2ccco2)c2nc3ccccc3nc12	PostGolgi ctrl 47
Nc1ccccc1C(=O)OCC(=O)Nc1ccc(Br)cc1F	none
COP(=O)(OC)C1(Nc2ccc(C)cc2)CCCCC1	none
CC(=NCCN1CCCCC1)c1c(O)n(-c2ccc(Cl)cc2)c(=O)[nH]c1=O	none
CC(C)CC(=O)NC(Oc1ccc(Cl)cc1)C(Cl)(Cl)Cl (centres undefined)	Cav3 T inh -6.2
Cc1ccc2c(c1)C1CN(C)CCC1N2C(=O)c1ccco1 (centres undefined)	none
COc1cccc(OC)c1C1=NCC(=O)Nc2c1oc1ccc(Br)cc21	Cav3 T inh -4.24
Cc1ccc2c(c1)C1CN(C)CCC1N2C(=O)Nc1cccc(Cl)c1 (centres undefined)	DAT uptake mod 3.4
CCOC(=O)[C@@]1(C#N)C(c2ccc(Cl)c(Cl)c2)[C@H](C(N)=O)N2C=C(C(C)=O)C=C[C@H]21 (some centres undefined)	none
O=C(CNC(=O)OCc1ccccc1)Nc1ccc(Br)cc1C(=O)c1ccccc1	Cav3 T inh -5.9, PostGolgi ctrl 37
Cn1c(=O)cc(OCC(=O)N2CCN(C3CCCCC3)CC2)c2ccccc21	none
NCCc1c[nH]c2ccccc12	none (no result: PostGolgi ctrl, PLAP act, PostGolgi yeast)
CC(C)CC1C(C#N)=C(N)Oc2c1c(=O)oc1ccccc21 (centres undefined)	PostGolgi ctrl 40.8
OC(c1ccc(F)cc1)(c1ccc(F)cc1)[C@@H]1CCCN1	none (no result: Cav3 T inh)
CC(C)[C@H]1C(=O)O[C@H](C(C)C)C(=O)N(C)[C@@H](C(C)C)C(=O)O[C@H](C(C)C)C(=O)N(C)[C@@H](C(C)C)C(=O)O[C@H](C(C)C)C(=O)N1C	Cav3 T inh -3.9 (no result: PostGolgi ctrl, PLAP act, PostGolgi yeast)
Cc1ccnc(-n2c(C)cc(C=C3C(=O)N(C)C(=S)N(C)C3=O)c2C)c1	none
Cc1nc2cc(C(F)(F)F)ccc2n1C1CCN(Cc2nnnn2CCc2ccccc2)CC1	DAT uptake mod 3.51 (no result: PostGolgi ctrl, PLAP act, PostGolgi yeast)
CN(C)c1ccc(NC(=O)CN2C(=O)CN=C(c3ccccc3)c3cc(Cl)ccc32)cc1	Cav3 T inh -8.87
CN(C)[C@@H]1C(=O)C(C(N)=O)=C(O)[C@@]2(O)C(=O)C3=C(O)c4c(O)cccc4[C@@](C)(O)[C@H]3[C@H](O)[C@@H]12	Cav3 T inh -3.75 (no result: PostGolgi ctrl, PLAP act, PostGolgi yeast)
